The source of these data is PubChem BioAssay (NCATS).

Records with an inconclusive call do not appear. Where a call stands in place of a potency, no number is given. The source made the active and inactive calls. Calls follow the shape of the dose curve; as a rule, active = well fitted curve in the direction sought with a large enough effect; inconclusive = small, poorly fitted or top-dose-only effect, or another doubt; inactive = no such curve, though single readings can be large; an effect the other way counts as inactive or inconclusive.

Arylsulfatase A (Homo sapiens), sequence (P15289 whole entry, looked up): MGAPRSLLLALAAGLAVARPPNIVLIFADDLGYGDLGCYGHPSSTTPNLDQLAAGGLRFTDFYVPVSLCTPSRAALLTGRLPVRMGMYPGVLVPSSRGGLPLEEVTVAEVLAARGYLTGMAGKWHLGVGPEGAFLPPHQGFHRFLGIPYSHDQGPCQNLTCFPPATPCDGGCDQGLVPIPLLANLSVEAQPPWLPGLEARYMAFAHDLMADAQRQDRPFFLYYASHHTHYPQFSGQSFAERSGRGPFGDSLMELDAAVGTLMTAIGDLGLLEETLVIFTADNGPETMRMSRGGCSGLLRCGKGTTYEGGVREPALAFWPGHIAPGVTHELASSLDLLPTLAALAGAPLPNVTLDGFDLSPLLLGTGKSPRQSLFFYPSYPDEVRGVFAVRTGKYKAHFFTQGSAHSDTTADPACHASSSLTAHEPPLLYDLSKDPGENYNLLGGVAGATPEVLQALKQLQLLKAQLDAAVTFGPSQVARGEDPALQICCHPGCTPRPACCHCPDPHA

The target of one experiment is Arylsulfatase A (Homo sapiens) (UniProt P15289). Kind of experiment: qHTS screen for enhancers of Arylsulfatase A (ASA1): LOPAC Validation Assay (AID 720538). The conditions noted are these: ASA enzyme activity, LOPAC qHTS enhancer assay; series mostly up to 57.5 µM. In a few lines:
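SV40-transformed fibroblasts from an MLD patient (ASA-I179S) were treated with compound for 48 h at 37 C. They were then lysed with 0.5 mM pNCS substrate (final) for 14 h at room temperature and stopped with NaOH; signal read by fluorescence (Ex 525/Em 598 nm), with increase denoting enhanced activity.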
Turning to `COc1ccc2[nH]cc(CCN)c2c1`, the Potency result is “inactive”.
On to `CN1C2CCC1CC(OC(c1ccccc1)c1ccccc1N)C2` (centres undefined), for which the Potency result is “inactive”.
On the same count and under the same terms, the result for `NC(=O)COc1c(F)cc(SCCNS(=O)(=O)c2ccccc2)cc1F` reads “inactive”; that for `C[C@@H]1O[C@H](C[N+](C)(C)C)CS1`, “inactive”; that for `Nc1ccc(CCN2CCN(c3cccc(C(F)(F)F)c3)CC2)cc1`, “inactive”.
Same read-out and setting: the result for `CCCn1c(C)c(C(=O)c2ccc3ccccc3c2)c2ccccc21` reads “inactive”; that for `COC(=O)N1CCN(C(=O)Cc2ccc(Cl)c(Cl)c2)C(CN2CCCC2)C1` (centres undefined), “inactive”.
Same read-out and setting: the result for `CCCC[N+]1(C)C2CC(OC(=O)[C@H](CO)c3ccccc3)CC1C1OC12` (some centres undefined) reads “inactive”; that for `CN1CCc2cccc(Cl)c2CC1`, “inactive”.

Tested on in another experiment: not listed separately
Kind of experiment: qHTS for compounds that reverse cellular toxicity of Amyloid beta (A-beta) peptide in yeast: LOPAC Validation Assay (AID 720559). The conditions noted are these: yeast expressing A-beta; series mostly up to 46.1 µM. In a few lines:
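Yeast expressing toxic A-beta grown with pinned compounds at 30 C for 48 hr. Growth measured as absorbance at 600 nm; data normalized to DMSO and to an equimolar FeCl3/clioquinol mixture as positive control.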
In the case of `CC(N)[C@H](O)c1ccc(O)c(O)c1` (some centres undefined), the result was inactive.
`N=C(N)c1ccc(CS(=O)(=O)F)cc1`: the call was inactive.
On the same count and under the same terms, the result for `Cc1cc([C@@H]2CCCN2C)on1` reads “inactive”; that for `CC(N)Cc1c[nH]c2ccc(OCc3cccs3)cc12` (centres undefined), “inactive”.
Regarding `N[C@@H](Cn1oc(=O)[nH]c1=O)C(=O)O`, the compound was called inactive.
Still for that read-out and setting: the result for `COc1ccc2[nH]cc(CCN)c2c1` reads “inactive”; that for `CN1C2CCC1CC(OC(c1ccccc1)c1ccccc1N)C2` (centres undefined), “inactive”.
On the same count and under the same terms, the result for `O=[N+]([O-])c1ccc2nc(N3CCNCC3)ccc2c1` reads “inactive”; that for `NC(=O)COc1c(F)cc(SCCNS(=O)(=O)c2ccccc2)cc1F`, “inactive”.
In the case of `NCCc1c[nH]c2ccc(C(N)=O)cc12`, the result was inactive.
Still for that read-out and setting: the result for `CC(N)c1cccc(Cl)c1Cl` (centres undefined) reads “inactive”.
Still for that read-out and setting: the result for `COc1ccc(OC)c(C(O)C(C)N)c1` (centres undefined) reads “inactive”.
On the same count and under the same terms, the result for `CC(=O)NBr` reads “inactive”.
In the case of `NCC(O)c1cc(O)c(O)cc1F` (centres undefined), the result was inactive.
Still for that read-out and setting: the result for `N#CCCN` reads “inactive”; that for `C=CCN1CCc2cccc3c2[C@H]1Cc1ccc(O)c(O)c1-3`, “inactive”; that for `C[N+](C)(C)CCOC(=O)CBr`, “inactive”.
Turning to `CCCN1CCc2cc(O)cc3c2[C@H]1Cc1ccc(O)c(O)c1-3`, the compound was classed as inactive.
Still for that read-out and setting: the result for `C[C@@H]1O[C@H](C[N+](C)(C)C)CS1` reads “inactive”; that for `CCCN(CCC)[C@H]1CCc2c(F)ccc(O)c2C1`, “inactive”.
Same read-out and setting: the result for `C[C@@H]1O[C@@H](O[C@H]2C[C@@H](O)[C@]3(CO)[C@@H]4C(CC[C@]3(O)C2)[C@@]2(O)CC[C@H]([C@@H]3COC(=O)C3)[C@@]2(C)C[C@H]4O)[C@H](O)[C@H](O)[C@H]1O` (some centres undefined) reads “inactive”.
Still for that read-out and setting: the result for `COc1ccc2c(c1)c(CCN1CCOCC1)c(C)n2C(=O)c1cccc(Cl)c1Cl` reads “inactive”; that for `Clc1ccc(N2CC3CCC(C2)N3)nn1`, “inactive”; that for `C[N+]1(C)C2CCC1CC(OC(=O)c1c[nH]c3ccccc13)C2` (centres undefined), “inactive”.
Regarding `Nc1ccc(CCN2CCN(c3cccc(C(F)(F)F)c3)CC2)cc1`, the compound was called inactive.
Same read-out and setting: the result for `CCNC(=O)[C@H]1O[C@@H](n2cnc3c(N)ncnc32)[C@H](O)[C@@H]1O` reads “inactive”; that for `CCCCCCC(C)(C)c1ccc([C@@H]2C[C@H](O)CC[C@H]2CCCO)c(O)c1`, “inactive”.
Consider `CCCn1c(C)c(C(=O)c2ccc3ccccc3c2)c2ccccc21`, for which the call was inactive.
Still for that read-out and setting: the result for `O=[N+]([O-])/C=C/c1ccc2c(c1)OCO2` reads “inactive”; that for `COC(=O)N1CCN(C(=O)Cc2ccc(Cl)c(Cl)c2)C(CN2CCCC2)C1` (centres undefined), “inactive”.
Still for that read-out and setting: the result for `CCCC[N+]1(C)C2CC(OC(=O)[C@H](CO)c3ccccc3)CC1C1OC12` (some centres undefined) reads “inactive”.
Regarding `CN1CCc2cccc(Cl)c2CC1`, the result was inactive.
The same measure, in the same setting: the result for `NC(=O)c1cc(N2CC2)c([N+](=O)[O-])cc1[N+](=O)[O-]` reads “inactive”; that for `CCCN(CCC)CCc1ccc(O)c(O)c1`, “inactive”; that for `CN1CCc2cc(O)cc3c2[C@H]1Cc1ccc(O)c(O)c1-3`, “inactive”.

Tested on in a further experiment: not listed separately
The experiment can be described thus: qHTS for Activators of Parkin Expression: LOPAC Validation Assay (NLuc Reporter) (AID 720572). Particulars: Parkin promoter NanoLuc reporter cells, luminescence; series mostly up to 46.1 µM. In a few lines:
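Neuronal cells with a Parkin promoter-driven FLuc/NLuc coincidence reporter were treated 24 h at 37 C in 7-point dose response (LOPAC). NLuc luminescence read after FLuc; signals normalized to DMSO and positive control (100%).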
In the case of `CC(N)[C@H](O)c1ccc(O)c(O)c1` (some centres undefined), the Potency result is “inactive”.
The same measure, in the same setting: the result for `N=C(N)c1ccc(CS(=O)(=O)F)cc1` reads “inactive”.
As to `Cc1cc([C@@H]2CCCN2C)on1`, the Potency result is “inactive”.
On to `CC(N)Cc1c[nH]c2ccc(OCc3cccs3)cc12` (centres undefined), for which the Potency entry was “inactive”.
On the same count and under the same terms, the result for `N[C@@H](Cn1oc(=O)[nH]c1=O)C(=O)O` reads “inactive”; that for `COc1ccc2[nH]cc(CCN)c2c1`, “inactive”.
The same measure, in the same setting: the result for `CN1C2CCC1CC(OC(c1ccccc1)c1ccccc1N)C2` (centres undefined) reads “inactive”; that for `O=[N+]([O-])c1ccc2nc(N3CCNCC3)ccc2c1`, “inactive”; that for `NC(=O)COc1c(F)cc(SCCNS(=O)(=O)c2ccccc2)cc1F`, “inactive”.
As for `NCCc1c[nH]c2ccc(C(N)=O)cc12`, the Potency result was “inactive”.
Same read-out and setting: the result for `CC(N)c1cccc(Cl)c1Cl` (centres undefined) reads “inactive”; that for `COc1ccc(OC)c(C(O)C(C)N)c1` (centres undefined), “inactive”.
Still for that read-out and setting: the result for `CC(=O)NBr` reads “inactive”; that for `NCC(O)c1cc(O)c(O)cc1F` (centres undefined), “inactive”.
The same measure, in the same setting: the result for `N#CCCN` reads “inactive”.
With `C=CCN1CCc2cccc3c2[C@H]1Cc1ccc(O)c(O)c1-3`, the Potency result is “inactive”.
Same read-out and setting: the result for `C[N+](C)(C)CCOC(=O)CBr` reads “inactive”; that for `CCCN1CCc2cc(O)cc3c2[C@H]1Cc1ccc(O)c(O)c1-3`, “inactive”.
`C[C@@H]1O[C@H](C[N+](C)(C)C)CS1`: the Potency result is “inactive”.
Regarding `CCCN(CCC)[C@H]1CCc2c(F)ccc(O)c2C1`, the Potency entry is “inactive”.
On the same count and under the same terms, the result for `C[C@@H]1O[C@@H](O[C@H]2C[C@@H](O)[C@]3(CO)[C@@H]4C(CC[C@]3(O)C2)[C@@]2(O)CC[C@H]([C@@H]3COC(=O)C3)[C@@]2(C)C[C@H]4O)[C@H](O)[C@H](O)[C@H]1O` (some centres undefined) reads “inactive”; that for `COc1ccc2c(c1)c(CCN1CCOCC1)c(C)n2C(=O)c1cccc(Cl)c1Cl`, “inactive”.
The same measure, in the same setting: the result for `Clc1ccc(N2CC3CCC(C2)N3)nn1` reads “inactive”.
The same measure, in the same setting: the result for `C[N+]1(C)C2CCC1CC(OC(=O)c1c[nH]c3ccccc13)C2` (centres undefined) reads “inactive”; that for `Nc1ccc(CCN2CCN(c3cccc(C(F)(F)F)c3)CC2)cc1`, “inactive”.
With `CCNC(=O)[C@H]1O[C@@H](n2cnc3c(N)ncnc32)[C@H](O)[C@@H]1O`, the Potency result was “inactive”.
Still for that read-out and setting: the result for `CCCCCCC(C)(C)c1ccc([C@@H]2C[C@H](O)CC[C@H]2CCCO)c(O)c1` reads “inactive”.
Same read-out and setting: the result for `CCCn1c(C)c(C(=O)c2ccc3ccccc3c2)c2ccccc21` reads “inactive”.
`O=[N+]([O-])/C=C/c1ccc2c(c1)OCO2`: the Potency entry is “inactive”.
Same read-out and setting: the result for `COC(=O)N1CCN(C(=O)Cc2ccc(Cl)c(Cl)c2)C(CN2CCCC2)C1` (centres undefined) reads “inactive”.
As for `CCCC[N+]1(C)C2CC(OC(=O)[C@H](CO)c3ccccc3)CC1C1OC12` (some centres undefined), the Potency entry was “inactive”.
On the same count and under the same terms, the result for `CN1CCc2cccc(Cl)c2CC1` reads “inactive”; that for `NC(=O)c1cc(N2CC2)c([N+](=O)[O-])cc1[N+](=O)[O-]`, “inactive”.
The same measure, in the same setting: the result for `CCCN(CCC)CCc1ccc(O)c(O)c1` reads “inactive”.
Same read-out and setting: the result for `CN1CCc2cc(O)cc3c2[C@H]1Cc1ccc(O)c(O)c1-3` reads “inactive”.
